Screening data: PubChem BioAssay, The Scripps Research Institute Molecular Screening Center
Sampled rows, rich in hits. Any-hit rate of the full collection: about 1.9%.
Fam108B counter: Fam108B inhibition, counter-screen for RBBP9 inhibitors. recombinant Fam108B, FP-Rh probe fluorescence polarization. 300,000 compounds, 0.33% hits. AID 1947. inhibition, % at 9.51 µM;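 active = inhibition above the screen mean inhibition plus 3 SD, computed separately per campaign, cut at about 18% in these data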;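 also: inhibitors lower polarization as less probe binds the enzyme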
GSTO1 inh: GSTO1 inhibition, counter-screen for RBBP9 inhibitors; AID 1974; 300,000 compounds, 1.1% hits; recombinant GSTO1, activity-based probe fluorescence polarization; inhibition, % at 5.96 µM; P78417;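 active = inhibition above the campaign mean inhibition plus 3 SD, cut at about 35% in these data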;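 also: 0% = GSTO1-1 with DMSO and 100% = wells lacking GSTO1-1 enzyme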
Target sequence (P78417 whole entry, looked up): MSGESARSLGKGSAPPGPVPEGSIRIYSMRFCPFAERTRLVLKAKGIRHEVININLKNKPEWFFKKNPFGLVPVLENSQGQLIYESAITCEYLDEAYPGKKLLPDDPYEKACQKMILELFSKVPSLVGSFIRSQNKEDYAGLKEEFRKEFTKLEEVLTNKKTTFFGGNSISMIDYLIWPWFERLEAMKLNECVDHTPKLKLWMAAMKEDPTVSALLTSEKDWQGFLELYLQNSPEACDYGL
PREPL inhibitor: human PREPL enzyme inhibition. recombinant PREPL, fluorescence polarization activity-based probe. inhibition, % at 5.96 µM. 320,000 compounds, 0.68% hits; in the data active = inhibition above about 43%;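 also: 0% = enzyme with DMSO and 100% = wells lacking enzyme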
PME-1 primary: PME-1 (human) inhibition | Q9Y570 | recombinant PME-1, FP-Rh probe fluorescence polarization | inhibition, % at 5.9 µM | 320,000 compounds, 0.53% hits | AID 2130;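 active = inhibition above the campaign mean of all compounds plus 3 SD, cut at about 26% in these data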;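 also: competitive labeling of PME-1 active site by serine hydrolase directed probe; 0% = PME-1 with DMSO and 100% = wells lacking PME-1 enzyme; inhibitors block probe labeling so polarization falls and inhibition rises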
LYPLA1 inh: counter-screen for PME1 inhibitors: inhibitors of human LYPLA1 | O75608 | recombinant LYPLA1, FP-Rh probe fluorescence polarization | inhibition, % at 5.9 µM | 320,000 compounds, 0.16% hits | AID 2174;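 active = inhibition above the mean of all tested compounds plus 3 SD, set per campaign, cut at about 14% in these data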;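 also: inhibitors block serine hydrolase probe labeling of LYPLA1 so polarization falls; 0% = enzyme with DMSO and 100% = wells lacking LYPLA1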
LYPLA2 inh: blocks human lysophospholipase 2, a PME1 counter-screen; O95372; recombinant LYPLA2, FP-Rh probe fluorescence polarization; inhibition, % at 5.9 µM; 320,000 compounds, 0.38% hits;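 active = inhibition above the screen-wide mean plus 3 SD, limit set per campaign, cut at about 26% in these data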;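 also: 0% = LYPLA2 with DMSO and 100% = wells lacking LYPLA2 enzyme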
Target sequence (O95372 whole entry, looked up): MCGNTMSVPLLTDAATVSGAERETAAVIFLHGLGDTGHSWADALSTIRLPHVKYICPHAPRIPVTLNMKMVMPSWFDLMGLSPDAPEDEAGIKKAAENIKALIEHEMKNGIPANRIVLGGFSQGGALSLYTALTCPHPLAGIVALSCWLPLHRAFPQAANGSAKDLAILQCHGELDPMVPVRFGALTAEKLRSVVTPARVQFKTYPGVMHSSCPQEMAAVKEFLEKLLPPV
LYPLA2 conf: counter-screen for PME1 inhibitors: confirmation of human LYPLA2 inhibitors; shares compounds with LYPLA2 inh; recombinant LYPLA2, FP-Rh probe fluorescence polarization; inhibition, % at 5.9 µM; 1,100 compounds, 72% hits;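 active = mean inhibition across replicates above the hit cutoff set in the primary screen, cut at about 26% in these data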;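 also: blocked labeling of the enzyme by serine hydrolase FP-Rh probe lowers polarization; 0% = enzyme with DMSO and 100% = wells lacking LYPLA2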
LYPLA2 ABPP: LYPLA2 (human) inhibition, late stage results. AID 652029. shares compounds with LYPLA2 inh. rhLYPLA2 in mouse brain proteome, gel ABPP FP-Rh. 150 compounds, 30% hits. inhibition, % at 20 µM;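 active = inhibition of LYPLA2 enzyme probe labeling above about 50%, limit read from the data; inactive = inhibition below that limit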;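 also: loss of FP-Rh probe labeling of the LYPLA2 gel band measured as band density; 0% = DMSO only control band and 100% = blank gel background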
* marks the source's active call; other numbers are inactive results; . = no result given.

SMILES | Fam108B counter | GSTO1 inh | PREPL inhibitor | PME-1 primary | LYPLA1 inh | LYPLA2 inh | LYPLA2 conf | others
Cc1csc(NC(=O)c2ccc(Cl)nc2)n1 | -1 | 4 | -1 | -2 | 2 | 8 | .
COc1ccc(-c2cc(C(=O)N3CCN(c4ccc(F)cc4)CC3)no2)cc1OC | -1 | 3 | -20 | -5 | 3 | 39* | 33*
Cc1ccccc1NC(=O)CSc1nnc(-c2ccco2)n1N | -6 | -14 | -4 | -6 | -1 | -7 | .
CN(CC(=O)O/N=C(\N)c1ccccn1)S(=O)(=O)c1ccc(Br)cc1 | -3 | 23 | 11 | -4 | 3 | 40* | 22
CS(=O)(=O)N1CCN=C1SCc1ccc(Br)cc1 | -1 | 0 | 2 | -6 | -1 | 8 | .
CC(=O)c1ccc(N2CCN(C(=O)c3ccc(Cn4c(=S)[nH]c5ccc(N6CCOCC6)cc5c4=O)cc3)CC2)cc1 | -1 | 35* | 22 | -1 | 6 | 44* | 34*
O=C(N/C(=C\c1ccc2c(c1)OCO2)C(=O)N1CCOCC1)c1ccccc1Br | -1 | 1 | 17 | -4 | 5 | 1 | .
CN(Cc1nc(-c2cccnc2)no1)S(=O)(=O)c1ccc(Br)cc1 | 5 | 0 | -17 | 7 | -1 | 41* | 31*
Cc1onc(-c2ccccc2)c1C(=O)OCc1nnc(-c2ccc([N+](=O)[O-])cc2)o1 | . | . | 18 | 2 | 0 | 28* | 28*
O=C(c1ccc(N2CCN(C(=O)c3ccc(F)c(F)c3)CC2)cc1)c1cccc(F)c1 | 4 | -6 | 22 | 5 | -4 | 32* | 33*
CCCc1cc(=O)oc2cc(C)cc(OCC(=O)Nc3ccc(S(N)(=O)=O)cc3)c12 | -16 | -8 | -14 | -30 | -8 | -6 | .
CN(C)C(=C(C#N)C#N)N1CCN(c2ccc(Cl)cc2)CC1 | 2 | -5 | -13 | 2 | -1 | 3 | .
CC(=O)c1cccc(OCC(=O)N2CCN(c3ccc(C(F)(F)F)cn3)CC2)c1 | 0 | 1 | 5 | 2 | 5 | 58* | 57* | LYPLA2 ABPP=45
Cc1cc(=O)oc2cc(Oc3ccc([N+](=O)[O-])cc3C(F)(F)F)ccc12 | 0 | -8 | 11 | 8 | 2 | 44* | 42*
COc1ccc(N2CCN(C(=O)c3ccc(-c4ccccc4)cc3)CC2)cc1 | 3 | 4 | 7 | 0 | 1 | 34* | 35*
CC(=O)N1CCN(CCS(=O)(=O)c2ccc(Br)cc2)CC1 | . | . | 5 | -2 | 2 | -2 | .
O=C(O)c1cccc2c1C(=O)c1ccc(-c3ccc(F)cc3OCc3ccccc3)cc1S2(=O)=O | . | . | 36 | 12 | -9 | 35* | 29*
Cc1ccc[n+](CC(=O)N2CCCCC2)c1C | 3 | 2 | -2 | -1 | -4 | 1 | .
CCC1CCC(c2nnc(-c3ccc([N+](=O)[O-])cc3)o2)CC1 (stereo not given) | 4 | 7 | 4 | -2 | 6 | 49* | 51* | LYPLA2 ABPP=23
NC(=O)CC(NC(=O)c1ccc(Br)cc1)c1ccc(N2CCN(c3ccccn3)CC2)c([N+](=O)[O-])c1 (stereo not given) | -3 | 4 | 8 | 13 | 3 | 50* | 57* | LYPLA2 ABPP=37
Nc1cc(=O)[nH]c(SCC(=O)Nc2cccc([N+](=O)[O-])c2)n1 | -1 | -6 | 19 | -3 | 2 | 0 | .
Cc1ccc(S(=O)(=O)/N=C2\C=C(Nc3ccc(O)cc3)C(=O)c3ccccc32)cc1 | . | . | 39 | . | . | . | .
CSC1=NSC2=NC(=O)/C(=C\c3ccc(OC(=O)c4ccco4)cc3)C(=N)N12 | 1 | 4 | 36 | -3 | -1 | -6 | .
CCOc1ccccc1OCCCC(=O)NNC(=O)c1nn(C)c(=O)c2ccccc12 | . | . | 10 | 2 | -1 | -3 | .
